According to PubChem BioAssay (NCATS):
Results filed as inconclusive are left out. Active and inactive are the calls of the source. The call rests on the fitted dose curve; in most records, active means well fitted curve in the direction sought with a large enough effect; inconclusive means small, poorly fitted or top-dose-only effect, or another doubt; inactive means no such curve, though single readings can be large; an effect the other way counts as inactive or inconclusive.

Key:
[1] = qHTS Assay for Identifying Gametocytocidal Compounds (AID 743244);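 further: actives lower the fluorescent signal which means gametocytes are killed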; conditions: P. falciparum 3D7 stage III-V gametocytes, alamarBlue, 72 h; max response: active compounds read low
Summary of the method: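 Stage III-V P. falciparum 3D7 gametocytes, 20,000 per well, were exposed to compounds for 72 h at 37C, 5% CO2. AlamarBlue was then added for 24 h and viability was read as fluorescence at Ex 525/Em 598 nm.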

[2] = qHTS assay to identify small molecule inhibitors of chordoma cells - UCH-1 (AID 1259355); further: nearly all actives have a fitted effect of over 55% in size
Summary of the method: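 Cells (800/well) were seeded and left overnight at 37 C, 5% CO2, then treated with drugs at 15 concentrations plus a combination mix of auranofin, camptothecin, doxorubicin, rubitecan and topotecan. Viability after 48hr was read by CellTiter-Glo luminescence.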

[3] = qHTS assay to identify small molecule inhibitors of chordoma cells - UCH-2 (AID 1259356); further: series mostly up to about 46 µM
On the % scale 0 is the no-effect control and ±100 the full control effect.

C=C1C(CCl)(CCl)C2(Cl)C(Cl)C(Cl)C1(Cl)C2(Cl)Cl (centres undefined)
inactive: max response [1] -0.376% | Potency [2] | Potency [3]

CC1(O)CCC(C(C)(C)O)CC1 (centres undefined)
inactive: max response [1] 5.51% | Potency [2] | Potency [3]

CCOC(=O)c1c[nH]c2cc(OCC(C)C)c(OCC(C)C)cc2c1=O
inactive: max response [1] -10.7% | Potency [2] | Potency [3]

O=S(=O)(O)CC(S)CS (centres undefined)
inactive: max response [1] 3.76% | Potency [2] | Potency [3]

C=C1c2c(Cl)ccc(O)c2C(O)=C2C(=O)[C@]3(O)C(O)=C(C(N)=O)C(=O)[C@@H](N(C)C)[C@@H]3[C@@H](O)[C@H]12
inactive: max response [1] 2.94% | Potency [2] | Potency [3]

OCCCNc1ccccc1
inactive: max response [1] -7.9% | Potency [2] | Potency [3]

Nc1ncnc2c1ncn2CCOCP(=O)(O)O
inactive: max response [1] -0.768% | Potency [2] | Potency [3]

CS(=O)(=O)c1ccc([C@@H](O)[C@@H](COC(=O)CN)NC(=O)C(Cl)Cl)cc1
inactive: max response [1] 0.65% | Potency [2] | Potency [3]

NC(=O)OCC(O)COc1ccc(Cl)cc1 (centres undefined)
inactive: max response [1] 9.36% | Potency [2] | Potency [3]

CCCCC[C@H](O)/C=C/[C@@H]1[C@H]2C/C(=C/CCCC(=O)O)O[C@H]2C[C@H]1O
inactive: max response [1] 18.5% | Potency [2] | Potency [3]

CC(=O)Nc1c(I)c(C(=O)N[C@H]2C(O)O[C@H](CO)[C@@H](O)[C@@H]2O)c(I)c(N(C)C(C)=O)c1I (some centres undefined)
inactive: max response [1] 5.57% | Potency [2] | Potency [3]

O=C(O)/C=C/C(=O)Nc1ccc(S(=O)(=O)Nc2nccs2)cc1
inactive: max response [1] 0.278% | Potency [2] | Potency [3]

Cc1c(C)c2c(c(C)c1OC(=O)CCC(=O)O)CC[C@@](C)(CCC[C@H](C)CCC[C@H](C)CCCC(C)C)O2
inactive: max response [1] -1.05% | Potency [2] | Potency [3]

N=C(N)c1ccc(/C=C/c2ccc(C(=N)N)cc2O)cc1
inactive: max response [1] 21.7% | Potency [2] | Potency [3]

NC(=O)C1c2ccccc2CCc2ccccc21
inactive: max response [1] -4.56% | Potency [2] | Potency [3]

CC/C=C\C/C=C\C/C=C\C/C=C\C/C=C\CCCC(=O)O
inactive: max response [1] -4.05% | Potency [2] | Potency [3]

CCOc1ccc(S(=O)(=O)O)c2cccnc12
inactive: max response [1] 1.62% | Potency [2] | Potency [3]

CCCCCCCCCCCC(=O)OC[C@@H](O)C1OC[C@H](O)[C@H]1O (some centres undefined)
inactive: max response [1] -8.97% | Potency [2] | Potency [3]

O=[n+]1ccn([O-])c2ccccc21
inactive: max response [1] -5.38% | Potency [2] | Potency [3]

CC(O)[C@H]1CC[C@H]2[C@@H]3CC[C@@H]4C[C@@H](O)CC[C@]4(C)[C@H]3CC[C@]12C (some centres undefined)
inactive: max response [1] 4.2% | Potency [2] | Potency [3]

C=C1[C@H](CO)[C@@H](O)C[C@@H]1n1cnc2c(=O)[nH]c(N)nc21
inactive: max response [1] 18.1% | Potency [2] | Potency [3]

NC(=S)NS(=O)(=O)c1ccc(N)cc1
inactive: max response [1] 5.02% | Potency [2] | Potency [3]

CC(C)(C)c1ccc(CN2CCN(C(c3ccccc3)c3ccc(Cl)cc3)CC2)cc1 (centres undefined)
inactive: max response [1] -2.06% | Potency [2] | Potency [3]

O=C(O)CCCC/C=C(\c1ccccc1)c1cccnc1
inactive: max response [1] 0.181% | Potency [2] | Potency [3]

Cc1cccc(C)c1NC(=O)NC1=CCCN1C
inactive: max response [1] -1.59% | Potency [2] | Potency [3]

CO[C@H]1C[C@@H]2CC[C@@H](C)[C@@](O)(O2)C(=O)C(=O)N2CCCC[C@H]2C(=O)O[C@H]([C@H](C)C[C@@H]2CC[C@@H](OC(=O)C(C)(CO)CO)[C@H](OC)C2)CC(=O)[C@H](C)/C=C(\C)[C@@H](O)[C@@H](OC)C(=O)[C@H](C)C[C@H](C)/C=C/C=C/C=C/1C
inactive: max response [1] -3.38% | Potency [2] | Potency [3]

Cc1ncc(C[n+]2csc(CCOP(=O)(O)O)c2C)c(N)n1
inactive: max response [1] -3.97% | Potency [2] | Potency [3]

O=C1c2ccccc2C(=O)c2c1ccc(O)c2O
inactive: max response [1] 2.07% | Potency [2] | Potency [3]
